Results taken from the supplement of paper PMC7765376.
The full ranking holds about 1,500 compounds; the median of “Excess HSA synergy score (sum over dose matrix of excess over highest single agent)” is about 43, and the lowest 2% start at about -900. Only a selection was taken, and the lowest values are over-represented in it overall.

Each molecule was assayed on PEO-1 (assay: Excess HSA synergy score (sum over dose matrix of excess over highest single agent) (score (summed % response)); higher = less synergy / more antagonism (negative = synergy)). Conditions: 72 h; read-out: viability/apoptosis luminescence (CellTiter-Glo or Caspase3-Glo / not stated per table); matrix design: 6x6, 5-fold dilutions (primary screen).
`Cc1c(C(=O)Nc2ccc(N3C[C@@H](C)O[C@@H](C)C3)nc2)cccc1-c1ccc(OC(F)(F)F)cc1` [Sonidegib] + CC[C@H](NC(=O)[C@H](C)NC)C(=O)N1C[C@@H](O)C[C@H]1Cc1c(-c2[nH]c3cc(F)ccc3c2C[C@@H]2C[C@H](O)CN2C(=O)[C@H](CC)NC(=O)[C@H](C)NC)[nH]c2cc(F)ccc12 [Birinapant] was tested, and the “Excess HSA synergy score” value was 68.2. With `OCCC#Cc1nc(-c2ccc(F)cc2)c(-c2ccncc2)n1CCCc1ccccc1` + CC[C@H](NC(=O)[C@H](C)NC)C(=O)N1C[C@@H](O)C[C@H]1Cc1c(-c2[nH]c3cc(F)ccc3c2C[C@@H]2C[C@H](O)CN2C(=O)[C@H](CC)NC(=O)[C@H](C)NC)[nH]c2cc(F)ccc12 [Birinapant] the “Excess HSA synergy score” value was 286. For `C[C@@H]1CN(Cc2ccc(F)cc2)[C@@H](C)CN1C(=O)c1cc2c(C(=O)C(=O)N(C)C)cn(C)c2cc1Cl` [Talmapimod] + CC[C@H](NC(=O)[C@H](C)NC)C(=O)N1C[C@@H](O)C[C@H]1Cc1c(-c2[nH]c3cc(F)ccc3c2C[C@@H]2C[C@H](O)CN2C(=O)[C@H](CC)NC(=O)[C@H](C)NC)[nH]c2cc(F)ccc12 [Birinapant], the “Excess HSA synergy score” value was 190. `CCOc1cc(C(=O)Nc2ccc(Cl)c(-c3nc4ccccc4[nH]3)c2)cc(OCC)c1OCC` + CC[C@H](NC(=O)[C@H](C)NC)C(=O)N1C[C@@H](O)C[C@H]1Cc1c(-c2[nH]c3cc(F)ccc3c2C[C@@H]2C[C@H](O)CN2C(=O)[C@H](CC)NC(=O)[C@H](C)NC)[nH]c2cc(F)ccc12 [Birinapant] was tested, and the “Excess HSA synergy score” value was 142. With `COc1ccc(/C=C\c2cc(OC)c(OC)c(OC)c2)cc1NC(=O)[C@@H](N)CO` [Ombrabulin] + CC[C@H](NC(=O)[C@H](C)NC)C(=O)N1C[C@@H](O)C[C@H]1Cc1c(-c2[nH]c3cc(F)ccc3c2C[C@@H]2C[C@H](O)CN2C(=O)[C@H](CC)NC(=O)[C@H](C)NC)[nH]c2cc(F)ccc12 [Birinapant] the “Excess HSA synergy score” value was -98.3. In the case of `O=C(NNC(=O)c1ccc(CNS(=O)(=O)c2ccc(F)c(Cl)c2)cc1)c1ccccc1` + CC[C@H](NC(=O)[C@H](C)NC)C(=O)N1C[C@@H](O)C[C@H]1Cc1c(-c2[nH]c3cc(F)ccc3c2C[C@@H]2C[C@H](O)CN2C(=O)[C@H](CC)NC(=O)[C@H](C)NC)[nH]c2cc(F)ccc12 [Birinapant], the “Excess HSA synergy score” value was 144. For `CCN1CCN(c2ccc(Nc3cc(N(C)C(=O)Nc4c(Cl)c(OC)cc(OC)c4Cl)ncn3)cc2)CC1` [Infigratinib] + CC[C@H](NC(=O)[C@H](C)NC)C(=O)N1C[C@@H](O)C[C@H]1Cc1c(-c2[nH]c3cc(F)ccc3c2C[C@@H]2C[C@H](O)CN2C(=O)[C@H](CC)NC(=O)[C@H](C)NC)[nH]c2cc(F)ccc12 [Birinapant], the “Excess HSA synergy score” value was -48.8. For `CC(C)(OCc1nn(Cc2ccccc2)c2ccccc12)C(=O)O` [Bindarit] + CC[C@H](NC(=O)[C@H](C)NC)C(=O)N1C[C@@H](O)C[C@H]1Cc1c(-c2[nH]c3cc(F)ccc3c2C[C@@H]2C[C@H](O)CN2C(=O)[C@H](CC)NC(=O)[C@H](C)NC)[nH]c2cc(F)ccc12 [Birinapant], the “Excess HSA synergy score” value was -236. In the case of `O=C(CO)N1CCC(c2n[nH]c(-c3ccc(Cl)cc3)c2-c2ccncn2)CC1` + CC[C@H](NC(=O)[C@H](C)NC)C(=O)N1C[C@@H](O)C[C@H]1Cc1c(-c2[nH]c3cc(F)ccc3c2C[C@@H]2C[C@H](O)CN2C(=O)[C@H](CC)NC(=O)[C@H](C)NC)[nH]c2cc(F)ccc12 [Birinapant], the “Excess HSA synergy score” value was 244. `CC(C)(C)c1cc(C(C)(C)C)c(NC(=O)c2c[nH]c3ccccc3c2=O)cc1O` [Ivacaftor] + CC[C@H](NC(=O)[C@H](C)NC)C(=O)N1C[C@@H](O)C[C@H]1Cc1c(-c2[nH]c3cc(F)ccc3c2C[C@@H]2C[C@H](O)CN2C(=O)[C@H](CC)NC(=O)[C@H](C)NC)[nH]c2cc(F)ccc12 [Birinapant] was tested, and the “Excess HSA synergy score” value was 116. With `CC(C)c1cc(C(C)C)c(CC(=O)NS(=O)(=O)Oc2c(C(C)C)cccc2C(C)C)c(C(C)C)c1` [Avasimibe] + CC[C@H](NC(=O)[C@H](C)NC)C(=O)N1C[C@@H](O)C[C@H]1Cc1c(-c2[nH]c3cc(F)ccc3c2C[C@@H]2C[C@H](O)CN2C(=O)[C@H](CC)NC(=O)[C@H](C)NC)[nH]c2cc(F)ccc12 [Birinapant] the “Excess HSA synergy score” value was 95.2. For `COc1cc2c(cc1Cc1cccc(Cl)c1F)c(=O)c(C(=O)O)cn2[C@H](CO)C(C)C` [Elvitegravir] + CC[C@H](NC(=O)[C@H](C)NC)C(=O)N1C[C@@H](O)C[C@H]1Cc1c(-c2[nH]c3cc(F)ccc3c2C[C@@H]2C[C@H](O)CN2C(=O)[C@H](CC)NC(=O)[C@H](C)NC)[nH]c2cc(F)ccc12 [Birinapant], the “Excess HSA synergy score” value was 326. With `Cc1noc(-c2ccc(CSCCC(=O)O)cc2)c1NC(=O)OC(C)c1ccccc1Cl` (stereo not drawn) + CC[C@H](NC(=O)[C@H](C)NC)C(=O)N1C[C@@H](O)C[C@H]1Cc1c(-c2[nH]c3cc(F)ccc3c2C[C@@H]2C[C@H](O)CN2C(=O)[C@H](CC)NC(=O)[C@H](C)NC)[nH]c2cc(F)ccc12 [Birinapant] the “Excess HSA synergy score” value was 351. For `C=CC(=O)Nc1cc2c(Nc3ccc(F)c(Cl)c3)ncnc2cc1C#CC(C)(C)N1CCN(C)CC1` + CC[C@H](NC(=O)[C@H](C)NC)C(=O)N1C[C@@H](O)C[C@H]1Cc1c(-c2[nH]c3cc(F)ccc3c2C[C@@H]2C[C@H](O)CN2C(=O)[C@H](CC)NC(=O)[C@H](C)NC)[nH]c2cc(F)ccc12 [Birinapant], the “Excess HSA synergy score” value was 44.3. With `CN1CCN(c2nc(C3=C(c4c[nH]c5ccccc45)C(=O)NC3=O)c3ccccc3n2)CC1` [Sotrastaurin] + CC[C@H](NC(=O)[C@H](C)NC)C(=O)N1C[C@@H](O)C[C@H]1Cc1c(-c2[nH]c3cc(F)ccc3c2C[C@@H]2C[C@H](O)CN2C(=O)[C@H](CC)NC(=O)[C@H](C)NC)[nH]c2cc(F)ccc12 [Birinapant] the “Excess HSA synergy score” value was 84.5. For `CC(=O)C1=C(O)C=C2Oc3c(C(C)=O)c(O)c(C)c(O)c3C2(C)C1=O` (single isomer, unassigned; (+)) [(+)-Usniacin] + CC[C@H](NC(=O)[C@H](C)NC)C(=O)N1C[C@@H](O)C[C@H]1Cc1c(-c2[nH]c3cc(F)ccc3c2C[C@@H]2C[C@H](O)CN2C(=O)[C@H](CC)NC(=O)[C@H](C)NC)[nH]c2cc(F)ccc12 [Birinapant], the “Excess HSA synergy score” value was -123. For `CC(=O)NCCC(=O)N[C@@H](CCC(N)=O)C(=O)N[C@@H](CO)C(=O)N[C@@H](CCC(N)=O)C(=O)N[C@@H](CCC(N)=O)C(=O)N[C@H](C(=O)N[C@@H](Cc1ccccc1)C(=O)N[C@]1(C)CCCCCC/C=C\CCC[C@@](C)(C(=O)N[C@@H](CCC(N)=O)C(=O)N[C@@H](CC(N)=O)C(N)=O)NC(=O)[C@H](CC(C)C)NC(=O)[C@H](CC(C)C)NC(=O)[C@@H](CCCNC(=N)N)NC(=O)[C@H](Cc2c[nH]c3ccccc23)NC(=O)[C@H](CC(C)C)NC(=O)[C@H](CC(N)=O)NC1=O)[C@H](C)O` + CC[C@H](NC(=O)[C@H](C)NC)C(=O)N1C[C@@H](O)C[C@H]1Cc1c(-c2[nH]c3cc(F)ccc3c2C[C@@H]2C[C@H](O)CN2C(=O)[C@H](CC)NC(=O)[C@H](C)NC)[nH]c2cc(F)ccc12 [Birinapant], the “Excess HSA synergy score” value was 168. In the case of `Cc1ccc(/C=N/NC(=O)c2ccccc2Oc2ccccc2)o1` + CC[C@H](NC(=O)[C@H](C)NC)C(=O)N1C[C@@H](O)C[C@H]1Cc1c(-c2[nH]c3cc(F)ccc3c2C[C@@H]2C[C@H](O)CN2C(=O)[C@H](CC)NC(=O)[C@H](C)NC)[nH]c2cc(F)ccc12 [Birinapant], the “Excess HSA synergy score” value was 277. `C=C(C)[C@@H]1CC[C@]2(C)CC[C@]3(C)[C@H](CC[C@@H]4[C@@]5(C)CC[C@H](O)C(C)(C)[C@@H]5CC[C@]43C)[C@@H]12` [Lupeol] + CC[C@H](NC(=O)[C@H](C)NC)C(=O)N1C[C@@H](O)C[C@H]1Cc1c(-c2[nH]c3cc(F)ccc3c2C[C@@H]2C[C@H](O)CN2C(=O)[C@H](CC)NC(=O)[C@H](C)NC)[nH]c2cc(F)ccc12 [Birinapant] was tested, and the “Excess HSA synergy score” value was -39.9. With `c1ccc2c(-c3cnn4cc(-c5ccc(N6CCNCC6)cc5)cnc34)ccnc2c1` + CC[C@H](NC(=O)[C@H](C)NC)C(=O)N1C[C@@H](O)C[C@H]1Cc1c(-c2[nH]c3cc(F)ccc3c2C[C@@H]2C[C@H](O)CN2C(=O)[C@H](CC)NC(=O)[C@H](C)NC)[nH]c2cc(F)ccc12 [Birinapant] the “Excess HSA synergy score” value was -53.9. For `CCNC(=O)Nc1ccc(-c2nc3c(c(N4CCOC[C@@H]4C)n2)CCN(C2COC2)C3)cc1` + CC[C@H](NC(=O)[C@H](C)NC)C(=O)N1C[C@@H](O)C[C@H]1Cc1c(-c2[nH]c3cc(F)ccc3c2C[C@@H]2C[C@H](O)CN2C(=O)[C@H](CC)NC(=O)[C@H](C)NC)[nH]c2cc(F)ccc12 [Birinapant], the “Excess HSA synergy score” value was -44.2. `Cc1ccc(CN2CCNCC2)cc1NC(=O)CNc1ccc(F)c(F)c1` + CC[C@H](NC(=O)[C@H](C)NC)C(=O)N1C[C@@H](O)C[C@H]1Cc1c(-c2[nH]c3cc(F)ccc3c2C[C@@H]2C[C@H](O)CN2C(=O)[C@H](CC)NC(=O)[C@H](C)NC)[nH]c2cc(F)ccc12 [Birinapant] was tested, and the “Excess HSA synergy score” value was 191. `CO[C@H]1C(=O)[C@]2(C)[C@@H](OC)C[C@H]3OC[C@@]3(OC(C)=O)[C@H]2[C@H](OC(=O)c2ccccc2)[C@]2(O)C[C@H](OC(=O)[C@H](O)[C@@H](NC(=O)OC(C)(C)C)c3ccccc3)C(C)=C1C2(C)C` [Cabazitaxel] + CC[C@H](NC(=O)[C@H](C)NC)C(=O)N1C[C@@H](O)C[C@H]1Cc1c(-c2[nH]c3cc(F)ccc3c2C[C@@H]2C[C@H](O)CN2C(=O)[C@H](CC)NC(=O)[C@H](C)NC)[nH]c2cc(F)ccc12 [Birinapant] was tested, and the “Excess HSA synergy score” value was -61.8.
